Results published in the supplement of paper PMC7411054.
Structures can show the parent of a compound that is named as a salt.

Experiments:
Conditions in all cases: treatment time: 24 h
A549-GM130-SQSTM1 [1] = assay: lowest phenotypically active concentration; higher = less potent
Summary of the method: (§1)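 The reporter lines, fifteen in total and built by gene editing in A549, HepG2 and WPMY1 cells, used BFP for segmentation alongside GFP and RFP/FusionRed markers. Each was treated at 0.3, 1, 3 or 9 µM for 24 h in four wells and then imaged live, with live-cell features normalised to solvent control wells. Deviation meant ≥3 of 4 wells beyond the 95th percentile of control Euclidean distances; reproducibility meant a median replicate Pearson correlation above the 95th percentile of non-replicates. Only conditions meeting both were scored as phenotypically active.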

A549-TUBA1B-RELA [2] = assay: as above
Summary of the method: as §1

HepG2-ACTB-RAB5A [3] = assay: as above
Summary of the method: as §1

WPMY1-GM130-SQSTM1 [4] = assay: as above
Summary of the method: as §1

A549-ACTB-RAB5A = assay: phenotypically active (imaging signature differs from DMSO and reproducible) at any of 0.3-9 uM (binary (1 = active, 0 = inactive)); higher = active
Summary of the method: as §1

A549-CANX-COX4 = assay: as above
Summary of the method: as §1

A549-GM130-SQSTM1 [5] = assay: as above
Summary of the method: as §1

A549-TP53BP1-CLTA = assay: as above
Summary of the method: as §1

A549-TUBA1B-RELA [6] = assay: as above
Summary of the method: as §1

HepG2-ACTB-RAB5A [7] = assay: as above
Summary of the method: as §1

HepG2-CANX-COX4 [8] = assay: as above
Summary of the method: as §1

HepG2-GM130-SQSTM1 [9] = assay: as above
Summary of the method: as §1

HepG2-TP53BP1-CLTA [10] = assay: as above
Summary of the method: as §1

HepG2-TUBA1B-RELA [11] = assay: as above
Summary of the method: as §1

WPMY1-ACTB-RAB5A [12] = assay: as above
Summary of the method: as §1

WPMY1-CANX-COX4 [13] = assay: as above
Summary of the method: as §1

WPMY1-GM130-SQSTM1 [14] = assay: as above
Summary of the method: as §1

WPMY1-TP53BP1-CLTA [15] = assay: as above
Summary of the method: as §1

WPMY1-TUBA1B-RELA [16] = assay: as above
Summary of the method: as §1

HepG2-CANX-COX4 [17] = assay: lowest phenotypically active concentration; higher = less potent
Summary of the method: as §1

HepG2-GM130-SQSTM1 [18] = assay: as above
Summary of the method: as §1

WPMY1-TUBA1B-RELA [19] = assay: as above
Summary of the method: as §1

HepG2-TUBA1B-RELA [20] = assay: as above
Summary of the method: as §1

WPMY1-ACTB-RAB5A [21] = assay: as above
Summary of the method: as §1

WPMY1-CANX-COX4 [22] = assay: as above
Summary of the method: as §1

WPMY1-TP53BP1-CLTA [23] = assay: as above
Summary of the method: as §1

HepG2-TP53BP1-CLTA [24] = assay: as above
Summary of the method: as §1

Structure (SMILES)	lowest phenotypically active concentration (A549-GM130-SQSTM1 [1]) [µM]	lowest phenotypically active concentration (A549-TUBA1B-RELA [2]) [µM]	lowest phenotypically active concentration (HepG2-ACTB-RAB5A [3]) [µM]	lowest phenotypically active concentration (WPMY1-GM130-SQSTM1 [4]) [µM]	phenotypically active (A549-ACTB-RAB5A)	phenotypically active (A549-CANX-COX4)	phenotypically active (A549-GM130-SQSTM1 [5])	phenotypically active (A549-TP53BP1-CLTA)	phenotypically active (A549-TUBA1B-RELA [6])	phenotypically active (HepG2-ACTB-RAB5A [7])	phenotypically active (HepG2-CANX-COX4 [8])	phenotypically active (HepG2-GM130-SQSTM1 [9])	phenotypically active (HepG2-TP53BP1-CLTA [10])	phenotypically active (HepG2-TUBA1B-RELA [11])	phenotypically active (WPMY1-ACTB-RAB5A [12])	phenotypically active (WPMY1-CANX-COX4 [13])	phenotypically active (WPMY1-GM130-SQSTM1 [14])	phenotypically active (WPMY1-TP53BP1-CLTA [15])	phenotypically active (WPMY1-TUBA1B-RELA [16])	lowest phenotypically active concentration (HepG2-CANX-COX4 [17]) [µM]	lowest phenotypically active concentration (HepG2-GM130-SQSTM1 [18]) [µM]	lowest phenotypically active concentration (WPMY1-TUBA1B-RELA [19]) [µM]	lowest phenotypically active concentration (HepG2-TUBA1B-RELA [20]) [µM]	lowest phenotypically active concentration (WPMY1-ACTB-RAB5A [21]) [µM]	lowest phenotypically active concentration (WPMY1-CANX-COX4 [22]) [µM]	lowest phenotypically active concentration (WPMY1-TP53BP1-CLTA [23]) [µM]	lowest phenotypically active concentration (HepG2-TP53BP1-CLTA [24]) [µM]
COc1cc2c(cc1O)C[C@H]1c3c(cc(O)c(OC)c3-2)CCN1C [Boldine]	9	9	9	1	0 (inactive)	0 (inactive)	1 (active)	0 (inactive)	1 (active)	1 (active)	0 (inactive)	0 (inactive)	0 (inactive)	0 (inactive)	0 (inactive)	0 (inactive)	1 (active)	0 (inactive)	0 (inactive)	–	–	–	–	–	–	–	–
C[C@]12CC[C@H]3[C@@H](CCC4=CC(=O)CC[C@@]43C)[C@@H]1CC[C@@H]2O [testosterone]	–	–	–	9	0 (inactive)	0 (inactive)	0 (inactive)	0 (inactive)	0 (inactive)	0 (inactive)	1 (active)	0 (inactive)	0 (inactive)	0 (inactive)	0 (inactive)	0 (inactive)	1 (active)	0 (inactive)	0 (inactive)	3	–	–	–	–	–	–	–
Cc1sc2c(c1C)C(c1ccc(Cl)cc1)=N[C@H](CC(=O)OC(C)(C)C)c1nnc(C)n1-2	–	–	9	9	0 (inactive)	0 (inactive)	0 (inactive)	0 (inactive)	0 (inactive)	1 (active)	1 (active)	1 (active)	0 (inactive)	0 (inactive)	0 (inactive)	0 (inactive)	1 (active)	0 (inactive)	1 (active)	9	9	9	–	–	–	–	–
C[C@H]1C(=O)O[C@@H]2CCN3CC=C(COC(=O)[C@](C)(O)[C@]1(C)O)[C@H]23 [Monocrotaline]	–	3	–	–	0 (inactive)	0 (inactive)	0 (inactive)	0 (inactive)	1 (active)	0 (inactive)	0 (inactive)	0 (inactive)	0 (inactive)	0 (inactive)	0 (inactive)	0 (inactive)	0 (inactive)	0 (inactive)	0 (inactive)	–	–	–	–	–	–	–	–
CC(C)c1cccc(C(C)C)c1O [propofol]	–	–	–	3	0 (inactive)	0 (inactive)	0 (inactive)	0 (inactive)	0 (inactive)	0 (inactive)	0 (inactive)	0 (inactive)	0 (inactive)	0 (inactive)	0 (inactive)	0 (inactive)	1 (active)	0 (inactive)	0 (inactive)	–	–	–	–	–	–	–	–
C[C@]1(C(=O)O)CCC[C@]2(C)c3cc(O)ccc3CC[C@@H]12 [Podocarpic acid]	–	–	–	–	–	0 (inactive)	–	0 (inactive)	–	0 (inactive)	0 (inactive)	0 (inactive)	0 (inactive)	0 (inactive)	0 (inactive)	0 (inactive)	0 (inactive)	0 (inactive)	0 (inactive)	–	–	–	–	–	–	–	–
O=P1(N(CCCl)CCCl)NCCCO1 (centres undefined) [cyclophosphamide]	–	–	–	–	–	0 (inactive)	–	0 (inactive)	–	0 (inactive)	0 (inactive)	0 (inactive)	0 (inactive)	0 (inactive)	0 (inactive)	0 (inactive)	0 (inactive)	0 (inactive)	0 (inactive)	–	–	–	–	–	–	–	–
c1ccc([C@@H]2C[C@H]2NC2CCNCC2)cc1 [GSK LSD 1 dihydrochloride]	–	–	–	9	0 (inactive)	0 (inactive)	0 (inactive)	0 (inactive)	0 (inactive)	0 (inactive)	0 (inactive)	0 (inactive)	0 (inactive)	0 (inactive)	0 (inactive)	0 (inactive)	1 (active)	0 (inactive)	0 (inactive)	–	–	–	–	–	–	–	–
C[C@@H]1NCCc2cc(O)c(O)cc21 [Salsolinol hydrobromide]	–	–	–	9	0 (inactive)	0 (inactive)	0 (inactive)	0 (inactive)	0 (inactive)	0 (inactive)	0 (inactive)	0 (inactive)	0 (inactive)	0 (inactive)	0 (inactive)	0 (inactive)	1 (active)	0 (inactive)	0 (inactive)	–	–	–	–	–	–	–	–
CN1[C@@H]2CC[C@H]1C[C@@H](OC(=O)C(CO)c1ccccc1)C2 (some centres undefined) [Atropine sulfate monohydrate]	–	–	–	–	0 (inactive)	0 (inactive)	0 (inactive)	–	0 (inactive)	0 (inactive)	0 (inactive)	0 (inactive)	–	0 (inactive)	0 (inactive)	0 (inactive)	0 (inactive)	–	0 (inactive)	–	–	–	–	–	–	–	–
CN1[C@@H]2CC[C@H]1C[C@@H](OC(=O)[C@H](CO)c1ccccc1)C2 [Hyoscyamine (L)]	–	–	–	–	0 (inactive)	0 (inactive)	0 (inactive)	–	0 (inactive)	0 (inactive)	0 (inactive)	0 (inactive)	–	0 (inactive)	0 (inactive)	0 (inactive)	0 (inactive)	–	0 (inactive)	–	–	–	–	–	–	–	–
O=C1NC(=S)N(c2cccc(Br)c2)C(=O)/C1=C/c1ccco1	–	9	–	3	0 (inactive)	0 (inactive)	0 (inactive)	0 (inactive)	1 (active)	0 (inactive)	1 (active)	1 (active)	0 (inactive)	1 (active)	1 (active)	1 (active)	1 (active)	1 (active)	1 (active)	9	9	9	9	3	9	9	–
C=C1C/C(=C\C)C(=O)O[C@@H]2CCN3CC=C(COC(=O)[C@]1(C)O)[C@H]23 [Seneciphylline]	–	–	–	–	0 (inactive)	0 (inactive)	0 (inactive)	0 (inactive)	0 (inactive)	0 (inactive)	0 (inactive)	0 (inactive)	1 (active)	0 (inactive)	0 (inactive)	0 (inactive)	0 (inactive)	0 (inactive)	0 (inactive)	–	–	–	–	–	–	–	9
Cc1c(C(=O)c2cccc3ccccc23)c2cccc3c2n1[C@H](CN1CCOCC1)CO3 [WIN 55,212-2 mesylate]	9	–	–	9	0 (inactive)	0 (inactive)	1 (active)	0 (inactive)	0 (inactive)	0 (inactive)	0 (inactive)	1 (active)	0 (inactive)	0 (inactive)	1 (active)	1 (active)	1 (active)	1 (active)	0 (inactive)	–	9	–	–	9	9	9	–
